Results reported in the supplement of paper PMC11732987, “Enantioselective OTUD7B fragment discovery through chemoproteomics screening and high-throughput optimisation” (Communications Chemistry, 2025).

Experiments:
Assay in all cases: log2 ratio of Biotin-Ahx-Ub-VS probe labelling (fragment/DMSO); higher = less target engagement (more negative = stronger competition), active = hit call of the paper (q ≤ 0.05, log2 ratio ≤ -1)
Conditions in all cases: compound concentration: 200 uM; treatment time: 3 h
USP34 = USP34 (UniProt Q70CQ2)
How it was run: (§1)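 Each value is an average log2 ratio of fragment to vehicle, tested by unpaired t-test. The underlying Spectronaut label-free quantities were global-median-normalised, and only proteins with ≥2 unique peptides were included. Triplicate HEK293T lysate samples (495 µg) were exposed to fragment at 200 µM or vehicle for 3 h, then to Biotin-Ahx-Ub-VS at 0.5 µM final for 1 h, before NeutrAvidin enrichment of labelled DUBs, LysC and trypsin digestion, and diaPASEF LC-MS/MS.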

USP36 = biological target: T1, USP36 (UniProt Q9P275)
T1 sequence (whole entry): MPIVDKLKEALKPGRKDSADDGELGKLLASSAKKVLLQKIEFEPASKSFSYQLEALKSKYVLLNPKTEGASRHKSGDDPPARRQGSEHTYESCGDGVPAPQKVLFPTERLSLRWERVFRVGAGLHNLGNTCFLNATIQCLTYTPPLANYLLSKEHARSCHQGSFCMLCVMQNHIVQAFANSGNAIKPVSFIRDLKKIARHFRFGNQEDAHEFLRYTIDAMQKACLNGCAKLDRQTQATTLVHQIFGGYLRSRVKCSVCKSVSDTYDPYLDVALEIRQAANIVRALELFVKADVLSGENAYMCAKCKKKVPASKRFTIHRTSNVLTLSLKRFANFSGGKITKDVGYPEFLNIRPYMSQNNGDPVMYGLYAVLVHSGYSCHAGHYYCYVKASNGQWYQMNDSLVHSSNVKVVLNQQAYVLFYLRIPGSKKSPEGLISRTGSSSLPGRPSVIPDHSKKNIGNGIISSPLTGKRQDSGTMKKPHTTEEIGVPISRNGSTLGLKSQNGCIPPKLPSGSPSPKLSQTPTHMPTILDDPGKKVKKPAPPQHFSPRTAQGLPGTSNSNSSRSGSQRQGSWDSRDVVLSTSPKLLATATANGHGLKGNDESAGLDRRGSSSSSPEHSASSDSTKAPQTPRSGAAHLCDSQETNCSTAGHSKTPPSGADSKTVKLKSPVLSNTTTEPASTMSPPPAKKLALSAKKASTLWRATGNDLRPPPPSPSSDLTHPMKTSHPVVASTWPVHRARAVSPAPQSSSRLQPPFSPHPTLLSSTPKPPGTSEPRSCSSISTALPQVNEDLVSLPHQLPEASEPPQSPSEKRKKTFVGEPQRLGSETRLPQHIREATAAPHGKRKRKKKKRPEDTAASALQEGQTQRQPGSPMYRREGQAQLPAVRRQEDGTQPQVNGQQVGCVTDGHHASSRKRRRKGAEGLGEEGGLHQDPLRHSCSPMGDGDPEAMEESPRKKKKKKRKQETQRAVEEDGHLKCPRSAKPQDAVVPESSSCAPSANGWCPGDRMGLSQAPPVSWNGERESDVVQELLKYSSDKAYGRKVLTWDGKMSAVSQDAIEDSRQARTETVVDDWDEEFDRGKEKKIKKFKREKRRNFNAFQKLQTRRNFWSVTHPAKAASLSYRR
How it was run: as §1

USP38 = biological target: T2, USP38 (UniProt Q8NB14)
T2 sequence (whole entry): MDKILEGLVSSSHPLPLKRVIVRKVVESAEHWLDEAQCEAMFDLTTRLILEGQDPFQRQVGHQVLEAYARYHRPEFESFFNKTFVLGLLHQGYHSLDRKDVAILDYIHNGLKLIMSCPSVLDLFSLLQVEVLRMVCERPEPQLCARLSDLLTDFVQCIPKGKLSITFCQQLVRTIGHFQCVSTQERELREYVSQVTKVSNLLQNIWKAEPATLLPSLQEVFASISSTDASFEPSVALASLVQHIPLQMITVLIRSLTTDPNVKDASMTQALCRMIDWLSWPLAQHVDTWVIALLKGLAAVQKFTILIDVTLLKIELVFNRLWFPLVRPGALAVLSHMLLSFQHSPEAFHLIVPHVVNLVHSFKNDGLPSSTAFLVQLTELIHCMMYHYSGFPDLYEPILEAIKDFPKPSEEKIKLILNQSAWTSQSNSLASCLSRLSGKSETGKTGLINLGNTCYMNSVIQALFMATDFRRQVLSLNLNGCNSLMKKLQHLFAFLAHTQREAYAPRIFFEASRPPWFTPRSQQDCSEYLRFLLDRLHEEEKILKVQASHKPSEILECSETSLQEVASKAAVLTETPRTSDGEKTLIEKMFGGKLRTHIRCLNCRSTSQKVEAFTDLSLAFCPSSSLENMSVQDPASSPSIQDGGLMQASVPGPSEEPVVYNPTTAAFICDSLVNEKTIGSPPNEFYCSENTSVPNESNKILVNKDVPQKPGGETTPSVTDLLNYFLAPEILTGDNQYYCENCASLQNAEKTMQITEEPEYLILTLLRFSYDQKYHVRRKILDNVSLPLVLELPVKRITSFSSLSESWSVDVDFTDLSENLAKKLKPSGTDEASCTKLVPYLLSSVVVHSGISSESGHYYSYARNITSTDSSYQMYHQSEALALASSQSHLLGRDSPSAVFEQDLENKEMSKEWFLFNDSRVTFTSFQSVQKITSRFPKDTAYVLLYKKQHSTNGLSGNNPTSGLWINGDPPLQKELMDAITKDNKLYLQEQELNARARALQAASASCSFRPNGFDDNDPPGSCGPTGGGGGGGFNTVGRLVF
How it was run: as §1

USP39 = biological target: T3, USP39 (UniProt Q53GS9)
T3 sequence (whole entry): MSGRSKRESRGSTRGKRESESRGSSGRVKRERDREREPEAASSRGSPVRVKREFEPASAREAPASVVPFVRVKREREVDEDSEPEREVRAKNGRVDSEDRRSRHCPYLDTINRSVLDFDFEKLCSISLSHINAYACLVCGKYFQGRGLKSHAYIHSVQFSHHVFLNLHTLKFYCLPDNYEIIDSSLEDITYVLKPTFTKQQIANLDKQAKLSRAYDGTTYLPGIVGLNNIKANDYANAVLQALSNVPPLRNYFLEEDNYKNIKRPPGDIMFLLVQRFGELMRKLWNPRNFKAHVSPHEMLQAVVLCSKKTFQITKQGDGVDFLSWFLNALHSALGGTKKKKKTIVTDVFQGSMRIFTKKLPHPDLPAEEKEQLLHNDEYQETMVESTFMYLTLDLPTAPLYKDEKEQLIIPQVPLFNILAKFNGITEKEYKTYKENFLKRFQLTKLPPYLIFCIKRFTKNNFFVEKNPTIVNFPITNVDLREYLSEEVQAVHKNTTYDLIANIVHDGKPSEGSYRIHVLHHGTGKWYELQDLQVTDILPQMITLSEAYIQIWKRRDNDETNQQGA
How it was run: as §1

USP4 = biological target: T4, USP4 (UniProt Q13107)
T4 sequence (whole entry): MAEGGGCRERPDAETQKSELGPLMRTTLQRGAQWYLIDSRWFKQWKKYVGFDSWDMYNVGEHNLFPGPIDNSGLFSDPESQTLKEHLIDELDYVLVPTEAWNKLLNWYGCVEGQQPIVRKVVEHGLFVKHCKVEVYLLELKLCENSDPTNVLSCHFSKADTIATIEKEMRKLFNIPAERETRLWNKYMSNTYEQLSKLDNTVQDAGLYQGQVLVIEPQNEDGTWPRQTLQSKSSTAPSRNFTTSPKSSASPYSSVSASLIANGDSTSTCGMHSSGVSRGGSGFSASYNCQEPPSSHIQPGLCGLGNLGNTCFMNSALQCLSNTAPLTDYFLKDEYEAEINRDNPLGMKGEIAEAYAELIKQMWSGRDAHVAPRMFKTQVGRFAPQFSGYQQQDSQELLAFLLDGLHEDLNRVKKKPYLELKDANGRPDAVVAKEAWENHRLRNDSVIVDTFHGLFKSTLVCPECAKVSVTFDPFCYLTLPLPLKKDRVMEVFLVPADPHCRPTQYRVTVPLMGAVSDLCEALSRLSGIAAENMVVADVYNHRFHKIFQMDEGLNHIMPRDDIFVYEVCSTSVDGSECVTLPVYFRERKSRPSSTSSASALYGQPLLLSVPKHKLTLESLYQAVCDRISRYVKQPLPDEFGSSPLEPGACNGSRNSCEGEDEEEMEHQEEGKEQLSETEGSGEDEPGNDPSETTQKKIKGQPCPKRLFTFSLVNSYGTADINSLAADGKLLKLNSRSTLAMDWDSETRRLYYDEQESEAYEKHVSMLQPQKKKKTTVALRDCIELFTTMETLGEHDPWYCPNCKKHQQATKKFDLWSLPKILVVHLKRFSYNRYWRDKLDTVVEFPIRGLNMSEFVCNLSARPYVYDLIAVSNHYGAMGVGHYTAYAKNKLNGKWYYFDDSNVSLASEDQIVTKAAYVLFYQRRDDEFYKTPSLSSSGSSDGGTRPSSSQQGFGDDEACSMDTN
How it was run: as §1

Measured: log2 ratio of Biotin-Ahx-Ub-VS probe labelling

Sequence of USP34 (Q70CQ2 whole entry, the tested form may be a part): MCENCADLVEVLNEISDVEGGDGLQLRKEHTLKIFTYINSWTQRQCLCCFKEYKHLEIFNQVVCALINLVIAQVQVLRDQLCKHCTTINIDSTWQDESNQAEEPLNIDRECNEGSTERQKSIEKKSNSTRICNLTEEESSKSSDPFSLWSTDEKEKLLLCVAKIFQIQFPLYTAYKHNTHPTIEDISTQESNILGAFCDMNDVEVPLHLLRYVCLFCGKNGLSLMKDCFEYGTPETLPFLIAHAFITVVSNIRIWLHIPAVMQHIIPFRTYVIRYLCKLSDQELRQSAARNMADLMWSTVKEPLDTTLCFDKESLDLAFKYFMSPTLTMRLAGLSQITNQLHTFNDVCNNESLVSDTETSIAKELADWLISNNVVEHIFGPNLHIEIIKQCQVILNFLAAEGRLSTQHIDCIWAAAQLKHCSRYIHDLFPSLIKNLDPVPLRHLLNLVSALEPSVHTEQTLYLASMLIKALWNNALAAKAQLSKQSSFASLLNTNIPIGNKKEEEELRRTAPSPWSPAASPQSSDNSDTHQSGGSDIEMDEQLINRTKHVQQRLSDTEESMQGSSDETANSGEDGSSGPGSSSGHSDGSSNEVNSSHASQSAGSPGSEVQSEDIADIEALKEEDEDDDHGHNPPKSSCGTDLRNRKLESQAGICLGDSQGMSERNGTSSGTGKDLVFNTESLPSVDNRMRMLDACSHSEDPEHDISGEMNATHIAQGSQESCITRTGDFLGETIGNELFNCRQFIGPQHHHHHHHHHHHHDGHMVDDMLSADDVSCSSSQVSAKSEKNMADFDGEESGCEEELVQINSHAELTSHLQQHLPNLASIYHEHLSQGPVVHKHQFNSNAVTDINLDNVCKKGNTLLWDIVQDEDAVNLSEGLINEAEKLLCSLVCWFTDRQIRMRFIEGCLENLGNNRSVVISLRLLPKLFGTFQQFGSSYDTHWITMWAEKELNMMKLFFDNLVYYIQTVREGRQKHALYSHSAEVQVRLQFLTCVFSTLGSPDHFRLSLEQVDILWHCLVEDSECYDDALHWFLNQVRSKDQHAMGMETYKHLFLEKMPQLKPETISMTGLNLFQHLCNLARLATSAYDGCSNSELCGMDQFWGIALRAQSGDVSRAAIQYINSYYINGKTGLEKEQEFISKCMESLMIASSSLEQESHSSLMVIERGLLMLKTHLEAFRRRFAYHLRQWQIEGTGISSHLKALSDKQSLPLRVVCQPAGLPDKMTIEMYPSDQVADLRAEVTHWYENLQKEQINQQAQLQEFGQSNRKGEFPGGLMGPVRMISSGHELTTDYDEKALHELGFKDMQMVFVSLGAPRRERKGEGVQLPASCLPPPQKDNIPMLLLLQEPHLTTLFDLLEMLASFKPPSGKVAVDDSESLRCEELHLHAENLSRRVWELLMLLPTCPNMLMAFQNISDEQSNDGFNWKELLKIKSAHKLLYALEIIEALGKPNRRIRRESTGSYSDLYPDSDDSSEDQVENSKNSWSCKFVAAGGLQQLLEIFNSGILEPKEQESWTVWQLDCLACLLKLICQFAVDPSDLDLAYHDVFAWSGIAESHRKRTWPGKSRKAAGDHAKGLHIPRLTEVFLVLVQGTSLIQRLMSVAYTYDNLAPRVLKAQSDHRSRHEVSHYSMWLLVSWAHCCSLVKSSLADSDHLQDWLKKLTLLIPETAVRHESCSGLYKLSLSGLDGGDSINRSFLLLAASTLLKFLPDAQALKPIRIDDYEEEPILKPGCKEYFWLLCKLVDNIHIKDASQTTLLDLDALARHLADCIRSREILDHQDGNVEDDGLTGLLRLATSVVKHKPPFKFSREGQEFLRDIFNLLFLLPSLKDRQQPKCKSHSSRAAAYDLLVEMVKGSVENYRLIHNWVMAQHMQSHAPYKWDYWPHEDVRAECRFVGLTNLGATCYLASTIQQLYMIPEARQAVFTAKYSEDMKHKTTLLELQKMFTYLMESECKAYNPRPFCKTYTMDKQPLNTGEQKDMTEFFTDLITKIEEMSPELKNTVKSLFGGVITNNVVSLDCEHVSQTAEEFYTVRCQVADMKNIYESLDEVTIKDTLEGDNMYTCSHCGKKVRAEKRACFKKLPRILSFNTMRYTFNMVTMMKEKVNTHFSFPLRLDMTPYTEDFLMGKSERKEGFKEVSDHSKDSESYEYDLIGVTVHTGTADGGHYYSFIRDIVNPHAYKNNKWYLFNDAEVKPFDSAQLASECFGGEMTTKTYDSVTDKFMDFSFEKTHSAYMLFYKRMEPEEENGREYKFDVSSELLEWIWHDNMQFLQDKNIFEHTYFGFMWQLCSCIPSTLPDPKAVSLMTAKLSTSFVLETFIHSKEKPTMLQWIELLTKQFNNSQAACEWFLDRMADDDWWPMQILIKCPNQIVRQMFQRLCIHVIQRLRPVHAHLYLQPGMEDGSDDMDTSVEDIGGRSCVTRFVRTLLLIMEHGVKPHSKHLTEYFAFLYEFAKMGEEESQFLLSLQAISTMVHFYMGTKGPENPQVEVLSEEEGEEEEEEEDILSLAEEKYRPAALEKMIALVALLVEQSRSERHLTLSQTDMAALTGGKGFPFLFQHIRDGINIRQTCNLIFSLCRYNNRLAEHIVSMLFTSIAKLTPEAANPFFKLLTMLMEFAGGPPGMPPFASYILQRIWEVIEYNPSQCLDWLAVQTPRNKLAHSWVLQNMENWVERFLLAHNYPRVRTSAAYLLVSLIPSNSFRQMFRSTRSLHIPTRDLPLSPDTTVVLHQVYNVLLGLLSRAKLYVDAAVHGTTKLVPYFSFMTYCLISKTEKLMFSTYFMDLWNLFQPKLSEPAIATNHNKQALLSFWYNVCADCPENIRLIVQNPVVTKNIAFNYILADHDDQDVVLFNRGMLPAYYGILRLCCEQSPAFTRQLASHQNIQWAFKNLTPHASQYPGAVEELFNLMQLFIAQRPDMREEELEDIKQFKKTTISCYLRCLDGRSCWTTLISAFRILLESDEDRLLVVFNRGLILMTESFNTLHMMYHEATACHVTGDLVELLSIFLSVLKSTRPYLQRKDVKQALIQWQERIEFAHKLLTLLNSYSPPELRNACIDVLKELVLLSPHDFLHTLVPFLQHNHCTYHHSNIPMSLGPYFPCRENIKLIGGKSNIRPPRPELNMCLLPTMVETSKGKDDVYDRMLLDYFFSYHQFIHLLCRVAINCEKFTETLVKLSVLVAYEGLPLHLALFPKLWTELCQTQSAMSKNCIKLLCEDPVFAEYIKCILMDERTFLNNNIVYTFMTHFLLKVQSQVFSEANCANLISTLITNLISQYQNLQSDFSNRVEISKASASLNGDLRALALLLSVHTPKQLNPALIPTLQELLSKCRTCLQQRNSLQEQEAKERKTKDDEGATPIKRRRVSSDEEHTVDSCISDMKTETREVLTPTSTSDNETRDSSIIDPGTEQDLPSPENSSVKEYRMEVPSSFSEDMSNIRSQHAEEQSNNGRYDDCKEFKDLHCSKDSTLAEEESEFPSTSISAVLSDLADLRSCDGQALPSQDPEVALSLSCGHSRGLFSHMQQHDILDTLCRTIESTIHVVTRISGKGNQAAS

O=C(CCl)N1CCc2ccccc2C(O)C1 (stereo not given)
inactive: USP34 -0.224 | USP36 -0.441 | USP38 -0.0535 | USP39 0.0381 | USP4 -0.274
